Screening data deposited in PubChem by Sanford-Burnham Center for Chemical Genomics.
Artemis endo inh: Artemis (human) endonuclease inhibition; Q96SD1; recombinant Artemis, quenched FAM hairpin cleavage fluorescence; inhibition, % at 10 µM; actives 0.78% (n = 30,000); AID 686954;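 active means at 10 µM dose, at least 30% inhibition, measured as corrected fluorescence normalized to stimulator and neutral control wells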
Target sequence (Q96SD1 whole entry, looked up): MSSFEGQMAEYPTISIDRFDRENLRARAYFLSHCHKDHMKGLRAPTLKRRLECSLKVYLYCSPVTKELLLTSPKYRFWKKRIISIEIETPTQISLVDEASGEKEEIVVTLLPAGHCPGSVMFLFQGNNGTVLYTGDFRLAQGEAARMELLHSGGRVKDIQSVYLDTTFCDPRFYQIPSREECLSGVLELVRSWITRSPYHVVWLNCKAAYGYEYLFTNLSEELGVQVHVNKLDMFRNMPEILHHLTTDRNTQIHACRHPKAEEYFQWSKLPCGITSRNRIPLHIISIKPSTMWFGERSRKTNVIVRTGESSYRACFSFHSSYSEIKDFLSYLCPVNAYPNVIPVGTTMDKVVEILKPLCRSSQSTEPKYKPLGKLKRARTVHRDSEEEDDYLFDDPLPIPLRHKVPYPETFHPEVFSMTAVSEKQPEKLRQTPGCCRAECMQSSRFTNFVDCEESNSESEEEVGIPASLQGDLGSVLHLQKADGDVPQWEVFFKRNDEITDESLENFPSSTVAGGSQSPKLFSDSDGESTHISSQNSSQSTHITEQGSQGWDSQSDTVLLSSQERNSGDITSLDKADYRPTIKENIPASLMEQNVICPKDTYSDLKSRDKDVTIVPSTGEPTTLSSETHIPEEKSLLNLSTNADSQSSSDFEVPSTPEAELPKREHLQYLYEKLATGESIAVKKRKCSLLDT
* marks the source's active call; other numbers are inactive results. Shown is part of a subset that was picked to be rich in hits.

SMILES	Artemis endo inh
COC(=O)COc1ccc(C2NC(=O)NC(c3ccccc3)=C2C(C)=O)cc1OC (stereo not given)	3.7
Cc1cccc(Oc2sc(C(=O)c3ccccc3)c(N)c2C#N)c1	6.6
CC1(C)CC(=O)C(C(=O)/C=C/NCCc2ccccc2)C(=O)C1	1.4
CN(Cc1ccco1)C(=O)C1CCC(=O)N1Cc1ccc(F)cc1 (stereo not given)	1.7
Cc1ccc(O)c(N=CC2=C(O)c3ccccc3C2=O)c1	38.0*
Cc1nnc(NC(=O)Cn2cnc3c2c(=O)n(C)c(=O)n3C)s1	-5.5
CC(C)CC(c1nnnn1C(C)C)N1CCN(c2ccccc2)CC1 (stereo not given)	-3.5
c1ccc(-c2cn3c(n2)SCC3)cc1	-5.0
Cc1cccc(C)c1NC(=O)C(c1ccc(Cl)cc1Cl)N1CCCCC1 (stereo not given)	9.8
CC1=C(C#N)CCC(=O)N1Cc1ccc(C)cc1	1.8
Cc1ccc(-c2cc(C(=O)NCCCn3ccnc3)c3cc(Br)ccc3n2)o1	31.0*
Cc1ccc(-c2n[nH]c(=S)n2/N=C/C=C\c2ccccc2[N+](=O)[O-])cc1	27.0
COc1ccccc1C(=O)Nc1ccc(N2CCN(Cc3ccccc3)CC2)cc1	2.8
C(/C=C/c1ccco1)=N/N1CCN(c2ccccc2)CC1	-0.1
O=C(NCC1CCCO1)c1cc(-c2ccco2)nc2ccccc12 (stereo not given)	-0.1
O=C(O)c1cc(-c2ccccc2Cl)n[nH]1	-8.9
COc1ccccc1-c1nnc(NC(=O)c2ccc(S(=O)(=O)N(C)C)cc2)o1	7.5
COCc1cc(=O)[nH]c(/N=C(\N)Nc2ccccc2C)n1	-9.0
OC(CN1CCN(c2cccc(C(F)(F)F)c2)CC1)c1c[nH]c2ccccc12 (stereo not given)	5.5
Cc1cc(C)c2cc(CN(Cc3ccc4c(c3)OCO4)Cc3nnnn3Cc3ccco3)c(=O)[nH]c2c1	40.2*
Oc1ccccc1C1=Nc2ncnn2C(c2ccc(F)cc2)C1 (stereo not given)	0.0
CN1/C(=N\O)c2cccc3cccc1c23	37.9*
CC1Cc2ccccc2N1C(=O)CN1CCC(n2nnc3cc(C(F)(F)F)ccc32)CC1 (stereo not given)	-11.7
COC(=O)CSc1snnc1-c1ccc(Cl)cc1Cl	1.8
C=CCN=C(NC#N)SCc1ccccc1Cl	5.1
SMILES	Artemis endo inh
C=C1CSc2nc3ccccc3c(=O)n21	-21.7
Cc1ccc(Nc2nc(N)nc(CN3CCN(Cc4ccc5c(c4)OCO5)CC3)n2)cc1	1.5
CCOC(=O)C1CCCN(c2cc(C)nc3cc(-c4ccc(Cl)cc4)nn23)C1 (stereo not given)	1.4
CCCCCCn1cnc2c(c1=O)c1nc3ccccc3nc1n2/N=C/c1ccco1	31.8*
CCOC(=O)N1CCN(c2nc3ccccc3nc2C(C#N)S(=O)(=O)c2ccc(C)cc2)CC1 (stereo not given)	32.7*
COC(=O)c1ccc(NC(=O)c2cn(-c3ccccc3)nc2-c2ccncc2)cc1	7.2
CC(C)NC(=O)c1sc2nc3c(c(-c4cccs4)c2c1N)CN(C)CC3	8.9
Cc1ccc(C2C(C#N)=C(N)Oc3n[nH]c(-c4cccs4)c32)cc1 (stereo not given)	0.7
CCOC(=O)N1CCN(Cc2nc(N)nc(Nc3ccc(Oc4ccccc4)cc3)n2)CC1	39.2*
Cc1cccc(Nc2ncc3c(n2)CC(c2ccco2)CC3=O)c1 (stereo not given)	7.0
COc1cccc(COc2ccccc2C2Nc3ccc(Br)cc3C(=O)N2NC(=O)c2ccncc2)c1 (stereo not given)	9.1
CCCOc1ccc(N)cc1N	31.0*
CCc1nc(SCc2ccc(F)cc2)[nH]c(=O)c1C#N	-1.0
CSC1=N/C(=C\c2ccc(C)cc2)C(=O)S1	-1.0
CCCCS(=O)CC(COCc1ccccc1)OC(=O)CSc1nc(C)cc(C)n1 (stereo not given)	4.8
CCCC(=O)N1CCN(c2ccc(NC(=O)C(C)(C)C)cc2)CC1	-6.0
CN(C)CCC(=O)NCC1OCCc2ccccc21 (stereo not given)	-12.0
COC(=O)Nc1nnc(-c2ccccc2Cl)s1	-3.3
O=C1c2ccccc2C(=O)c2c1oc(C(F)(F)F)c2C(=O)c1ccccc1	41.6*
COc1cc(N/C=C(\C(C)=O)c2ccccc2)cc(OC)c1	-7.2
CC(C)c1ncc(C(O)c2cccc3ccccc23)n1C (stereo not given)	-3.7
COc1ccc(C2=CC(c3c(C)nn(-c4ccccc4)c3Cl)n3nnnc3N2)cc1OC (stereo not given)	-4.8
C=CCCCCCCCCC(=O)NNC1=CC(=O)CC(C)(C)C1	-0.8
Brc1ccc(-c2cn3nc4c(nc3n2)CCCC4)cc1	30.7*
CCOc1cc(C)c(Cl)cc1S(=O)(=O)NCC1CCCO1 (stereo not given)	-0.1
SMILES	Artemis endo inh
CC1CCCCN1S(=O)(=O)c1ccc(C(=O)Nc2nnc(-c3ccccc3Cl)o2)cc1 (stereo not given)	32.1*
O=C(Nc1ccccc1)Nc1ccc(S(=O)(=O)N2CCCCC2)cc1	3.5
N#Cc1c(NC(=O)CSc2nnc(-c3ccco3)n2-c2ccccc2)sc2c1CCC2	35.9*
CC(/C=C(\NC(=O)c1ccccc1)C(=O)N=Nc1c(O)[nH]c2ccc(C)cc12)=C\c1ccccc1	14.2
O=C(O)c1ccccc1C(=O)c1cccs1	-3.1
Cc1c(Cl)c(-c2n[nH]c(=S)n2-c2ccc(F)cc2)nn1C	-1.4
COc1ccc(/C=N/NC(=O)c2nn(-c3ccc(C)c(C)c3)c(=O)c3ccccc23)cc1	12.7
O=C(c1ccccc1)c1nn(-c2ccc(Cl)cc2)c(=O)cc1C(F)(F)F	1.0
N#Cc1nc(-c2ccc(OCc3ccccc3)cc2)oc1NCc1ccco1	-5.5
O=C1c2ccccc2C(=O)N1CSc1nnc2c3ccccc3n(CCc3ccccc3)c2n1	6.6
Cc1cccc(C)c1NC(=O)CN1C(=O)S/C(=C\c2cccn2-c2cccc(C(=O)O)c2)C1=O	22.0
COC(=O)C(NC(=O)c1ccco1)(Nc1ccc(Br)cn1)C(F)(F)F (stereo not given)	-6.5
C=CCn1c(SCc2c(C(=O)OC)sc(N)c2C(=O)OC)nnc1-c1ccc(Br)cc1	5.2
O=C(COC(=O)Cn1c(C(F)(F)F)nc2ccccc21)Nc1ccc2c(c1)OCCO2	-8.3
O=C(COc1ccccc1C(=O)N/N=C\c1ccc(O)c(O)c1)N/N=C/c1ccc(O)c(O)c1	66.2*
COc1ccc(OC)c(N2C(=O)CC(C(C)c3ccccc3)C2=O)c1 (stereo not given)	-7.2
O=C(Nc1nc2nc(-c3ccccc3)cc(=O)n2[nH]1)c1ccccc1	-0.9
COc1ccc(C(=O)N2c3ccccc3C(=O)OC2c2ccc3c(c2)OCO3)cc1 (stereo not given)	-7.6
c1ccc(-c2cn3c(n2)CCC3)cc1	-4.5
Cc1cccc(NC(=O)c2ccc3ccccc3n2)c1C	-2.4
CC(C)(C)C(=O)COC(=O)CNC(=O)c1ccc(Oc2ccccc2)cc1	4.5
O=C(CN(C1CCCCC1)C1CCCCC1)N1CCc2ccccc2C1	-1.1
O=C(Cc1ccsc1-c1ccccc1)NO	64.3*
CCC(=O)Nc1ccc(N2CCN(Cc3ccccc3)CC2)cc1	10.5
O=C(Nc1cccnc1)C1(F)C(F)(F)C(F)(F)C(F)(F)C(F)(F)C1(F)F	-2.4
SMILES	Artemis endo inh
COc1ccc(-c2nn(-c3ccccc3)cc2CO)cc1	3.7
CCCCOCCCn1cnc2c([nH]c3cc(OC)ccc32)c1=O	12.8
CC(NC(=O)OC1CCCCC1)N1C(=O)C2C3C=CC(C3)C2C1=O (stereo not given)	-4.9
Cc1ccc(C(=O)c2ccccc2C(=O)O)s1	8.6
O=C(Nc1ccc2nc(-c3ccco3)c(-c3ccco3)nc2c1)NC1CC1	49.5*
c1cncc(-c2nnc3sc(C4CCCCC4)nn23)c1	2.4
